Compounds with a hit are over-represented: about 2.7% of the library has one in this group of screens.
pAkt inh: Akt phosphorylation inhibition; Neuro2A IGF-stimulated pAkt S473 HTRF, 20 min; hits give low values; activity change, % for hits at 50 µM; hit rate 0.32% among 360,000; AID 651550; in the data active means activity change below about -80%; inconclusive means mostly about -51% to -80%; further: on the % scale 0 is the no-effect control and ±100 the full control effect
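Neuro2A cells (4,500/well, DMEM with 0.5% FBS) were treated with compound at a single 50 µM final concentration, stimulated with 6 nM IGF for 20 min at 37 °C, and lysed. Phospho-Akt Ser473 was read by HTRF as 665/615 ratio ×10^4.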
RXFP1 antag: blocks the human relaxin receptor RXFP1 | Q9HBX9 | HEK293-RXFP1, relaxin-stimulated cAMP HTRF, 30 min; hits give low values | activity change, negative = inhibition, % at 57.5 µM | hit rate 0.59% among 350,000 | AID 1259400;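 active means activity change of -60% or lower, but not beyond a set lower limit; inconclusive means change between -60% and -40%, or beyond the set limit; inactive means change above -40%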; further: on the % scale 0 is the no-effect control and ±100 the full control effect
Target sequence (Q9HBX9 whole entry, looked up): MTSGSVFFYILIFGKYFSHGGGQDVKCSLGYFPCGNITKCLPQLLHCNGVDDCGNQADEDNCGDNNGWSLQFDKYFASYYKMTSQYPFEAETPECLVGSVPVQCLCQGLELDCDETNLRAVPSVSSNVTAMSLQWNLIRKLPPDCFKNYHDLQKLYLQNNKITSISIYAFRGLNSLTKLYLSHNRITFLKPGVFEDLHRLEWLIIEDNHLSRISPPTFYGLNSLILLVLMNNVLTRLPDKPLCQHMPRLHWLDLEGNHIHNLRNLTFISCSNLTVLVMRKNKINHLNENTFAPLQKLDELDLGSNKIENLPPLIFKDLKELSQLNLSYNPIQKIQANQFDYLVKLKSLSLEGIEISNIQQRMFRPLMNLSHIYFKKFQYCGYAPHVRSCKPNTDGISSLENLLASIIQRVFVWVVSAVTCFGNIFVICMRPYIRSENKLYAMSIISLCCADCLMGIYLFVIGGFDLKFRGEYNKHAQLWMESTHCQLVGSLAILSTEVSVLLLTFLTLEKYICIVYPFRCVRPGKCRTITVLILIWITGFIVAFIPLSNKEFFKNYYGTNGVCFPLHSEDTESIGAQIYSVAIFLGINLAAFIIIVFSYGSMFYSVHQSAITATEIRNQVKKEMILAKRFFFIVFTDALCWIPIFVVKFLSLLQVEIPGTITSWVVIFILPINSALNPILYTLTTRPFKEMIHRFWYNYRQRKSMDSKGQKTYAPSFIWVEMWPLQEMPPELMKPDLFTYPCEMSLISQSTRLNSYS
gsp antag: antagonists of gsp mutant (McCune-Albright syndrome). gsp-mutant cells, cAMP HTRF, 30 min. AID 624288. Potency, µM (highest dose often 76.9 µM), for the others: top-dose activity change, negative = inhibition, most hits filed as inhibitors. hit rate 0.4% among 340,000; calls by dose curve; cell line not stated here;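 further: intracellular cAMP measured with PDE inhibitor Ro 20-1724 present during compound exposure; potency means the concentration at half of the fitted maximal effect; on the % scale 0 is the no-effect control and ±100 the full control effect; nearly all actives have a fitted effect of over 65% in size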
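HTRF cAMP measurement after 30 min RT detection following 30 min, 37C compound treatment alongside […] (added as 300 uM solution) in G418-selected cells seeded at 2000/well and grown 16–24 h.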
gsp agonist: activates gsp, the McCune-Albright syndrome mutation | Potency, µM (series often up to 76.9 µM), without a hit: top-dose activation (cAMP increase), most hits filed as activators | gsp mutant cells, cAMP HTRF, 30 min | hit rate 0.13% among 340,000; active means well fitted activation curve with a large enough effect; inconclusive means small, poorly fitted or top-dose-only effect, or another doubt; inactive means no such curve, though single readings can be large or run the other way; cell line not stated here;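 further: phosphodiesterase inhibitor Ro 20-1724 added with compounds to block cAMP breakdown; potency means the concentration at half of the fitted maximal effect; nearly all actives have a fitted effect of over 60% in size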
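Cells stably selected in G418 were plated at 2000/well, grown 16-24 hr, then given compounds in DMSO with the PDE inhibitor […] (300 uM solution added) for 30 min at 37C; cAMP was read by HTRF.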
RXFP1 ag: activates the human relaxin receptor RXFP1; HEK293T-RXFP1 cAMP TR-FRET, 30 min; response scale: percent of porcine relaxin response, buffer zero; hit rate 0.3% among 370,000; AID 2676; Potency, µM (series often up to 57.5 µM), without a hit: top-dose activation, hits mostly activators; active means well fitted activation curve with a large enough effect; inconclusive means small, poorly fitted or top-dose-only effect; further: potency means the concentration at half of the fitted maximal effect; on the % scale 0 is the no-effect control and ±100 the full control effect; nearly all actives have a fitted effect of over 60% in size
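Agonist response is measured as cAMP accumulation in an RXFP1-transfected HEK293T line under PDE4 inhibition. Values are scaled between buffer-only and 29 nM porcine relaxin, and EC50s come from standard Hill equation fits.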
ClpP mod: qHTS Assay for Activators of ClpP | ATP-dependent Clp protease proteolytic subunit (Bacillus subtilis (strain 168)), P80244 | purified B. subtilis ClpP, FRET peptide cleavage, 20 min | Potency, µM (highest dose often 57.5 µM), for the others: at the highest dose activity change, negative = active | hit rate 1.9% among 340,000 | AID 651965, 2013; active means well fitted falling curve with a large enough effect; inconclusive means small, poorly fitted or top-dose-only effect; inactive means no such curve, though single readings can be large or run the other way; further: potency means the concentration at half of the fitted maximal effect; the source files actives as falling curves though it sought activators and does not explain the sign; nearly all actives have a fitted effect of over 65% in size
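FRET quenching reversal measured ClpP activation: 10 microg/mL B. subtilis ClpP at pH 8 with the FRET-FV decapeptide, read at 430 nm after 320 nm excitation. The 20-min minus 0-min signal was scaled between DMSO/no-enzyme wells and ADEP (5.8 microM final).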
Numbers without * were called inactive; i = inactive; u = inconclusive; x = no result shown; ! = not active in a repeat; [ ] = dose if it differs, or a comment.

SMILES | pAkt inh | RXFP1 antag | gsp antag | gsp agonist | RXFP1 ag | ClpP mod
CCCCCCCCCn1c2c(c(=N)c3c1CCC3)CCCC2 | i | -81* | -1% | u | -1% | x
O=C(NN1CCOCC1)c1cc(-c2cccs2)nc2ccccc12 | i | -1 | 6% | -43% | 6% | 10µM*
COc1cccc(OC)c1C(=O)N1CCN(Cc2ccccc2C(F)(F)F)CC1 | i | -13 | -12% | 39% | 4% | 32µM*
Cc1ccc(S(=O)(=O)N2CCOCC2)cc1NC(=O)CSc1nnc2cc(C)c3ccccc3n12 | i | -3 | -3% | 13%[15.4 µM] | 6% | -5%
Cc1cc(=O)[nH]c(SCc2cccc3cccnc23)n1 | i | -6 | 1% | -8%[15.4 µM] | 4% | x
Clc1ccc(Oc2ncnc3oc(-c4ccccc4)cc23)cc1 | i | 4 | -4%[15.4 µM] | 14% | 1% | -18%
O=C1c2ccccc2C(=O)N1CNc1ccccc1 | -123%* | 3 | -6% | 0% | 2% | 0%
COc1ccc2[nH]c(=O)c(CN(Cc3ccco3)C(c3nnnn3Cc3ccccc3)C(C)C)cc2c1 (stereo not given) | -105%* | -1 | -36% | 1% | 8% | u
Oc1cc(-n2cccn2)c(O)cc1-n1cccn1 | i | 3 | -1% | -25% | -1% | 28µM*
Cc1ccc(/C=c2\sc3nc(-c4cccnc4)nn3c2=O)cc1 | i | 3 | 5% | -3% | 4% | 14µM*
NS(=O)(=O)c1ccc(CCNC(=O)Cn2c(-c3cccs3)cc3ccccc32)cc1 | x | -17 | x | x | 7% | 35µM*
O=c1oc(-c2ccccc2)nc2sc3c(c12)CCC3 | i | 3 | -16% | -2% | 0% | 9%
CC(=O)C[C@H]1[C@H](O[C@H]2[C@H](OC(C)C(=O)N[C@@H](C)C(=O)N[C@H](CCC(=O)N[C@@H](CCCCN)C(=O)N[C@H](C)C(=O)O)C(N)=O)[C@@H](NC(=O)O)C(O)O[C@@H]2CO)O[C@H](CO)[C@@H](O)[C@@H]1O (stereo not given in full) | x | 19 | x | x | x | x
N#Cc1c(-c2cccc(F)c2)cc(-c2ccccc2)nc1Br | -94%* | 2 | 29% | u | u | 43%
CC(=O)OC[C@H]1O[C@@H](OC(C)=O)[C@H](OC(C)=O)[C@@H]1OC(C)=O | x | 13 | x | x | x | x
Cc1[nH]c(=O)c(C#N)c2c1COC(C)(C)C2 | i | -13 | 9% | -6%[15.4 µM] | 1% | x
Cc1ccc(S(=O)(=O)N2CCCCC2CCNC(=O)C(=O)Nc2ccccc2F)cc1 (stereo not given) | i | x | -3% | 15% | 0% | -1%
CCCCC1(Cc2ccc(OC)c([N+](=O)[O-])c2)C(=O)N(c2ccccc2)N(c2ccccc2)C1=O | i | 4 | -15% | -4% | 0% | 0%
COc1ccc(-c2nc(C#N)c(NCc3ccco3)o2)cc1 | i | 2 | -5% | -42% | 4% | 4%
O=C(OCc1nnc(-c2ccccc2)o1)c1ccc([N+](=O)[O-])o1 | i | 40 | 7% | -11%[15.4 µM] | 0% | x
Cc1ccc(S(=O)(=O)Nc2ccccc2C=Nc2cccc(C)c2C)cc1 | i | -66* | -18% | 2%[15.4 µM] | -3% | -3%
CCN(CC)c1cc2c(cc1F)c(=O)c(S(=O)(=O)c1ccc(C)cc1)cn2Cc1ccc(F)cc1 | x | -10 | x | x | 4% | 13µM*
Cc1ccc(C)c(N(C(=O)c2snc(C(N)=O)c2N)C(C(=O)NCC2CCCO2)c2ccc(C)o2)c1 (stereo not given) | i | -87* | -15% | -6%[15.4 µM] | 1% | 0%
CC(C)(CO)NS(=O)(=O)c1ccc2c(c1)C(=NO)c1cc(S(=O)(=O)NC(C)(C)CO)ccc1-2 | i | -2 | 5% | 7.1µM* | -1% | -10%
O=C(NCc1ccncc1)C(=O)Nc1nc(C23CC4CC(CC(C4)C2)C3)cs1 | i | u | 45µM* | -6% | 1% | 2%
SMILES | pAkt inh | RXFP1 antag | gsp antag | gsp agonist | RXFP1 ag | ClpP mod
CCCOc1ccc(CC(=O)NCC2(c3ccccc3)CCOCC2)cc1OC | -117%* | 2 | -11% | 0% | -4% | -1%
CCOc1ccccc1NC(=O)c1cc2ccccc2oc1=O | i | 4 | 1% | -9%[15.4 µM] | 2% | -1%
CC(C)COC(=O)N1CCCCC1c1cc(C(=O)NC(C)C)no1 (stereo not given) | x | x | x | x | x | -4%
CC(C)OCCCn1c(=O)c2ccccc2n2c(CCC(=O)N3CCN(c4ccccn4)CC3)nnc12 | i | -29 | -8% | 20µM* | 19% | -15%
Cc1ccc2oc(-c3cccc(NC(=O)C4CCCO4)c3)nc2c1 (stereo not given) | i | -2 | -27% | 15% | 0% | 28µM*
N#Cc1sc2nc(N3CCCCC3)c3c(c2c1N)CCCC3 | i | -14 | -10% | -25% | 4% | 28µM*
COc1ccc2cc3c(N)nn(C(=O)c4ccccc4[N+](=O)[O-])c3nc2c1 | i | -23 | -15% | 3%[15.4 µM] | -1% | 28µM*
N#C/C=C1/NC(=O)c2ccccc2S1 | -110%* | -10 | -4% | -1% | 2% | -3%
CC(C)CNC(=O)COC(=O)c1cc(Cl)cc(Cl)c1N | i | -7 | u | 4% | 1% | 16µM*
COc1cc(OC)cc(C(=O)NNC(=O)c2ccccn2)c1 | i | -94* | -7% | -8%[15.4 µM] | 0% | x
O=C(NCc1cccs1)Nc1cccs1 | -114%* | -7 | 6% | -17% | 0% | 1%
CSc1nn(Cc2ccc(F)cc2)c(N(C(C)=O)C(C)=O)c1S(=O)(=O)c1ccccc1 | x | x | x | x | 7% | -2%
Cc1cccc(NC(=O)COC(=O)CN2C(=O)C3CCCCC3C2=O)c1C (stereo not given) | i | 1 | x | -3% | x | 4%
CCCC(O)(c1ccc(Cl)cc1)C(CN1CCOCC1)c1ccc(Cl)cc1 (stereo not given) | i | -32 | -11% | -2% | -1% | x
CCCN(CCC)C(=O)CSc1nc2c(sc(=S)n2-c2ccc(OCC)cc2)c(=O)[nH]1 | i | -24 | 14µM* | 9%[15.4 µM] | 1% | 1%
COc1ccc(S(=O)(=O)NCCSc2nnnn2-c2ccccc2)cc1OC | x | x | x | x | -3% | -7%
Cc1nc(SCC(=O)N2CCN(C(=O)c3cccs3)CC2)c2c(C)c(C)sc2n1 | i | -64* | -30% | u | 17% | -1%
O=C(C[n+]1ccccc1Cl)c1ccc(F)cc1 | x | x | x | x | x | -8%
CC1C(=O)C(C)C(c2cccs2)NC1c1cccs1 (stereo not given) | i | 5 | -20% | u | 0% | 0%
COc1cccc(-c2cc(C(F)(F)F)nc(-n3cc(Cl)cn3)n2)c1 | i | -8 | -13% | -9% | -2% | 32µM*
Cc1nc(-c2ccc(Cl)cc2)sc1CCNC(=O)C(=O)Nc1ccc2c(c1)OCCO2 | x | -2 | x | x | 1% | -8%
COCCn1c(N)c(N(Cc2ccccc2)C(=O)CSCC(=O)Nc2ccc(C)cc2)c(=O)[nH]c1=O | i | -4 | -4% | u | -1% | 40%
Oc1ccc(/C=N/NC(=S)NC2CC3CCC2C3)cc1 (stereo not given) | i | -25 | -10% | 10% | -1% | x
